The nature of assay [1]: NCI Yeast Anticancer Drug Screen. Data for the rad50 strain (AID 155).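 Also: 0% = growth of vehicle-only cultures of the same strain.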 The settings on record: S. cerevisiae rad50 strain growth inhibition, active compounds read high. The gist of the method:
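Readout: growth inhibition relative to vehicle-treated cultures. Compound exposure was carried out in a genetically defined yeast strain deficient in DNA damage repair.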

Assay [2] is described as follows: NCI Yeast Anticancer Drug Screen. Data for the mec2-1 strain (AID 157). The settings on record: S. cerevisiae mec2-1 strain, active compounds read high. In short, it runs like this:
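Compounds were applied to mec2-1 yeast cells. Their growth was then compared with that of vehicle-treated cultures to give growth inhibition.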

A short description of assay [3]: NCI Yeast Anticancer Drug Screen. Data for the cln2 rad14 strain (AID 165).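 Also: 0% = growth equal to vehicle treated cultures.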 The settings on record: S. cerevisiae cln2 rad14 strain, active compounds read high. In short, it runs like this:
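Strain: cln2 rad14 yeast, altered in cell cycle control and DNA damage repair. Read-out: growth inhibition vs vehicle.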

Assay [4] in a line: NCI Yeast Anticancer Drug Screen. Data for the bub3 strain (AID 167). The settings on record: S. cerevisiae bub3 mutant strain, active compounds read high. In short, it runs like this: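 Readout: yeast growth inhibition, expressed relative to vehicle-only wells. The test organism is a mutant strain from a panel with lesions in DNA repair or checkpoint genes.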
Assay [5] can be described thus: NCI Yeast Anticancer Drug Screen. Data for the mlh1 rad18 strain (AID 175). The settings on record: S. cerevisiae mlh1 rad18 strain growth inhibition, active compounds read high. The gist of the method: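 A repair-deficient yeast strain is exposed to test compound, and growth is scored relative to vehicle-treated controls.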
Assay [6] in a line: NCI Yeast Anticancer Drug Screen. Data for the sgs1 mgt1 strain (AID 161).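 Also: 0% = growth of cultures given vehicle only.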 The settings on record: S. cerevisiae sgs1 mgt1 strain, active compounds read high. The gist of the method: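 Percent growth inhibition was derived by comparing compound-exposed mutant yeast with vehicle-exposed cultures. The strain carries alterations in DNA damage repair.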
The mark [7] stands for this setting: at 5.0 µM (retest, dose inferred, filed as 0.5).
The mark [8] stands for this setting: at 50.0 µM (retest, dose inferred, filed as 5.0).

The panel holds about 79,000 compounds, 15% with a hit somewhere; the sample as a whole holds those more often. Unmarked numbers belong to inactive results. Activity calls are given as the source filed them. Rule as the data show it: active = growth inhibition above about 70%; inactive = the rest.

On to `C1=C(c2ccccc2)OC(c2ccccc2)=C[P+]1(c1ccccc1)c1ccccc1`, for which the growth inhibition in assay [1] (setting [7]) is 96% (active); in assay [1] (setting [8]), 98% (active); in assay [1] (at 50.0 µM) it was 92.1% (active); in assay [2] (setting [7]), 98% (active); in assay [2] (setting [8]) it was 99% (active); in assay [2] (at 50.0 µM), 90.8% (active). The growth inhibition was 93% (active) in assay [3] (setting [7]); 99% (active) in assay [3] (setting [8]); 86.8% (active) in assay [3] (at 50.0 µM); 97% (active) in assay [4] (setting [7]); 99% (active) in assay [4] (setting [8]); 93% (active) in assay [4] (at 50.0 µM). For the same molecule, the growth inhibition is 95% (active) in assay [5] (setting [7]), 98% (active) in assay [5] (setting [8]) and 92.7% (active) in assay [5] (at 50.0 µM).
Take `COc1ccc(/C=C/C(C(=O)O)C(=O)O)cc1`: the growth inhibition was 19% in assay [1] (setting [7]); 65% in assay [1] (setting [8]); 82.7% (active) in assay [1] (at 50.0 µM); -20% in assay [2] (setting [7]); 84% (active) in assay [2] (setting [8]); 76% (active) in assay [2] (at 50.0 µM). Further, the growth inhibition in assay [6] (setting [7]) is 6%; in assay [6] (setting [8]), 59%; in assay [6] (at 50.0 µM), 76% (active); in assay [3] (setting [7]) it was 37%; in assay [3] (setting [8]), 47%; in assay [3] (at 50.0 µM), 44.4%. The growth inhibition was 14% in assay [4] (setting [7]); 88% (active) in assay [4] (setting [8]); 82.5% (active) in assay [4] (at 50.0 µM); -4% in assay [5] (setting [7]); 89% (active) in assay [5] (setting [8]); 78% (active) in assay [5] (at 50.0 µM).
As to `CCCCCCCCCCCCCCCC[n+]1ccc(/C=C/c2ccccc2)cc1`, the growth inhibition in assay [1] (setting [7]) was 75% (active); in assay [1] (setting [8]) it was 95% (active); in assay [1] (at 50.0 µM), 98.4% (active); in assay [2] (setting [7]), 100% (active); in assay [2] (setting [8]), 96% (active); in assay [2] (at 50.0 µM), 98.8% (active). Further, the growth inhibition in assay [6] (setting [7]) was 99% (active); in assay [6] (setting [8]), 98% (active); in assay [6] (at 50.0 µM), 98.5% (active); in assay [3] (setting [7]) it was 46%; in assay [3] (setting [8]) it was 94% (active); in assay [3] (at 50.0 µM) it was 97.8% (active). Further, the growth inhibition in assay [4] (setting [7]) was 88% (active); in assay [4] (setting [8]), 97% (active); in assay [4] (at 50.0 µM) it was 97.8% (active); in assay [5] (setting [7]), 99% (active); in assay [5] (setting [8]) it was 98% (active); in assay [5] (at 50.0 µM), 97.7% (active).
In the case of `COc1ccc(Cc2nncc3ccccc23)cc1OC`, the growth inhibition is -4% in assay [1] (setting [7]); 84% (active) in assay [1] (setting [8]); 91.2% (active) in assay [1] (at 50.0 µM); 1% in assay [2] (setting [7]); 83% (active) in assay [2] (setting [8]); 96.5% (active) in assay [2] (at 50.0 µM). Besides, the growth inhibition in assay [6] (setting [7]) is -3%; in assay [6] (setting [8]), 92% (active); in assay [6] (at 50.0 µM), 95.3% (active); in assay [3] (setting [7]) it was 1%; in assay [3] (setting [8]), 83% (active); in assay [3] (at 50.0 µM), 72.2% (active). Further, the growth inhibition is 1% in assay [4] (setting [7]); 90% (active) in assay [4] (setting [8]); 96% (active) in assay [4] (at 50.0 µM); -4% in assay [5] (setting [7]); 93% (active) in assay [5] (setting [8]); 95.7% (active) in assay [5] (at 50.0 µM).
On to `O=C(Oc1cc([N+](=O)[O-])ccc1Cl)Oc1cc([N+](=O)[O-])ccc1Cl`, for which the growth inhibition in assay [1] (setting [7]) is -6%; in assay [1] (setting [8]) it was 97% (active); in assay [1] (at 50.0 µM) it was 97.5% (active); in assay [2] (setting [7]), 0%; in assay [2] (setting [8]) it was 99% (active); in assay [2] (at 50.0 µM) it was 99.5% (active). Further, the growth inhibition in assay [3] (setting [7]) was 0%; in assay [3] (setting [8]), 98% (active); in assay [3] (at 50.0 µM), 97.9% (active); in assay [4] (setting [7]) it was -9%; in assay [4] (setting [8]), 98% (active); in assay [4] (at 50.0 µM), 98.8% (active). In addition, the values for the growth inhibition in assay [5] (setting [7]), in assay [5] (setting [8]) and in assay [5] (at 50.0 µM) were -5%, 98% (active) and 98.6% (active), respectively.
As to `COC(=O)/C=C/c1c2ccccc2cc2ccccc12`, the growth inhibition in assay [1] (setting [7]) was 11%; in assay [1] (setting [8]), 28%; in assay [1] (at 50.0 µM), 14.8%; in assay [2] (setting [7]) it was 13%; in assay [2] (setting [8]), 39%; in assay [2] (at 50.0 µM) it was 25.2%. Besides, the growth inhibition in assay [6] (setting [7]) is 18%; in assay [6] (setting [8]), 46%; in assay [6] (at 50.0 µM), 64.3%; in assay [3] (setting [7]) it was 8%; in assay [3] (setting [8]) it was 24%; in assay [3] (at 50.0 µM) it was 39.8%. The growth inhibition was 6% in assay [5] (setting [7]), 36% in assay [5] (setting [8]) and 75.3% (active) in assay [5] (at 50.0 µM).
Regarding `CN1C(=O)CCC2[C@@H]3CC=C4C[C@@H](O)CC[C@]4(C)C3CC[C@@]21C` (stereo not given in full), the growth inhibition is -3% in assay [1] (setting [7]); 27% in assay [1] (setting [8]); 16.4% in assay [1] (at 50.0 µM); 0% in assay [2] (setting [7]); 11% in assay [2] (setting [8]); 0.3% in assay [2] (at 50.0 µM). The growth inhibition is 1% in assay [6] (setting [7]); 59% in assay [6] (setting [8]); 69.8% in assay [6] (at 50.0 µM); 10% in assay [3] (setting [7]); 13% in assay [3] (setting [8]); 28.8% in assay [3] (at 50.0 µM). Besides, the results for the growth inhibition in assay [5] (setting [7]), in assay [5] (setting [8]) and in assay [5] (at 50.0 µM) were -7%, 16% and 70.8% (active), respectively.
Consider `CCCCC#CCOC(=O)c1cc([N+](=O)[O-])cc([N+](=O)[O-])c1`, for which the growth inhibition in assay [1] (setting [7]) was 97% (active); in assay [1] (setting [8]) it was 99% (active); in assay [1] (at 50.0 µM), 99.2% (active); in assay [2] (setting [7]), 99% (active); in assay [2] (setting [8]), 100% (active); in assay [2] (at 50.0 µM), 98.5% (active). The growth inhibition in assay [6] (setting [7]) was 99% (active); in assay [6] (setting [8]) it was 99% (active); in assay [6] (at 50.0 µM), 99.8% (active); in assay [3] (setting [7]), 67%; in assay [3] (setting [8]), 99% (active); in assay [3] (at 50.0 µM), 99.3% (active). Besides, the growth inhibition in assay [4] (setting [7]) was 96% (active); in assay [4] (setting [8]) it was 100% (active); in assay [4] (at 50.0 µM), 99.3% (active); in assay [5] (setting [7]) it was 98% (active); in assay [5] (setting [8]), 99% (active); in assay [5] (at 50.0 µM), 98.8% (active).
With `O=C(NC1CCN(Cc2ccccc2)CC1)c1ccc(I)cc1`, the growth inhibition in assay [1] (setting [7]) was 40%; in assay [1] (setting [8]), 59%; in assay [1] (at 50.0 µM), 68%; in assay [2] (setting [7]) it was 46%; in assay [2] (setting [8]), 62%; in assay [2] (at 50.0 µM), 49.7%. The growth inhibition in assay [6] (setting [7]) was 52%; in assay [6] (setting [8]), 87% (active); in assay [6] (at 50.0 µM), 74.6% (active); in assay [3] (setting [7]), 81% (active); in assay [3] (setting [8]), 88% (active); in assay [3] (at 50.0 µM) it was 77.2% (active). The growth inhibition in assay [5] (setting [7]) was 53%; in assay [5] (setting [8]), 78% (active); in assay [5] (at 50.0 µM), 76.8% (active).
Turning to `Cc1ccc(C(OS(=O)(=O)c2ccc(C)cc2)C(F)(F)F)cc1` (stereo not given), the growth inhibition in assay [1] (setting [7]) is -1%; in assay [1] (setting [8]) it was -2%; in assay [1] (at 50.0 µM) it was 62.6%; in assay [2] (setting [7]), -11%; in assay [2] (setting [8]), -1%; in assay [2] (at 50.0 µM) it was 52.5%. The growth inhibition is -4% in assay [6] (setting [7]); -13% in assay [6] (setting [8]); 72.9% (active) in assay [6] (at 50.0 µM); 3% in assay [3] (setting [7]); -2% in assay [3] (setting [8]); 15.1% in assay [3] (at 50.0 µM). The growth inhibition was 0% in assay [4] (setting [7]); 37% in assay [4] (setting [8]); 1.7% in assay [4] (at 50.0 µM); 19% in assay [5] (setting [7]); 2% in assay [5] (setting [8]); 66.2% in assay [5] (at 50.0 µM).

The values above are taken from PubChem BioAssay (NCI).
